“And” between values parts separate entries of the source, which are not always exact repeats. Equal entries are not always repeated. Records with an inconclusive call do not appear. The source made the active and inactive calls. Unless noted, calls follow the shape of the dose curve; as a rule, active = well fitted curve in the direction sought with a large enough effect; inconclusive = small, poorly fitted or top-dose-only effect, or another doubt; inactive = no such curve, though single readings can be large; an effect the other way counts as inactive or inconclusive.
Columns and labels:
[1] = Cell Viability - HUV-EC-C (AID 542); also: % is scaled to controls: 0 for no effect and ±100 for the full control effect; nearly all actives have a fitted effect of over 35% in size
Method in brief: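 qHTS cytotoxicity: HUV-EC-C, 1000 cells/well, 5 hr settle, compound 40 hr 37 °C, CellTiter-Glo, luminescence. AC50 via Hill equation.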

[2] = Cell Viability - H-4-II-E (AID 543); also: % is scaled to controls: 0 for no effect and ±100 for the full control effect; nearly all actives have a fitted effect of over 35% in size
Method in brief: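 Luminescent ATP signal (CellTiter-Glo) served as the viability read-out, with cytotoxicity seen as a concentration-dependent ATP drop. Cells were treated for 40 hours in complete medium. AC50 values derive from Hill-equation modelling.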

[3] = Cell Viability - LYMP2-005 (AID 967); also: potency is read from the fitted curve at half-maximal effect
Method in brief: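 CellTiter-Glo luminescence (cellular ATP) read-out; LYMP2-005 lymphoblastoid cells, 2500/well, 5 h pre-incubation, then 24 h compound exposure at 37 C in complete medium. Tetraoctylammonium bromide positive control; AC50 by standard Hill fit.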

[4] = Cell Viability - LYMP1-002 - Assay at 40 hr (AID 994);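 also: 0% = DMSO only and full inhibition = 92 µM tetraoctylammonium bromide; nearly all actives have a fitted effect of over 60% in size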
Method in brief: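 Luminescent ATP signal served as the viability readout, with decreases taken as toxicity. Cells were treated with compounds across a concentration range for 40 hours at 37 C, and AC50 values came from standard Hill modeling.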

[5] = molecular target: Estrogen receptor (Homo sapiens) (UniProt P03372); assay: qHTS assay for small molecule agonists of estrogen receptor alpha signaling (AID 588514; calls by dose curve;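 also: 0% = vehicle only and 100% = reference agonist; nearly all actives have a fitted effect of over 70% in size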)
Chain of Estrogen receptor (Homo sapiens) (P03372 whole entry, looked up): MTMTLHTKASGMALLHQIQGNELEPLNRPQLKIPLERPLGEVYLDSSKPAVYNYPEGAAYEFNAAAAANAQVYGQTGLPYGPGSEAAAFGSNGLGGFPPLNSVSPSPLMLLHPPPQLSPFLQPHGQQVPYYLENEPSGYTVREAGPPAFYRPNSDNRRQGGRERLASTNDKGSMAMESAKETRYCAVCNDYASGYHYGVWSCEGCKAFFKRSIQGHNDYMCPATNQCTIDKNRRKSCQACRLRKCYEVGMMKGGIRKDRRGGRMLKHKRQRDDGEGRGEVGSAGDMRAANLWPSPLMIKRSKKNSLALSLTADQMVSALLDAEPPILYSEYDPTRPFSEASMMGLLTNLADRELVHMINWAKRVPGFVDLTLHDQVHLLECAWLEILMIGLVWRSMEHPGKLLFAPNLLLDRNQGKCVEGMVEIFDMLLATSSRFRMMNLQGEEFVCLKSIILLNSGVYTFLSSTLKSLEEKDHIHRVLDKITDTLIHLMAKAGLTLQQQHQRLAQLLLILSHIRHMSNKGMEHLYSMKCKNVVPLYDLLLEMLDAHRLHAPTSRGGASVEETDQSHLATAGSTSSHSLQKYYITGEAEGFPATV
Method in brief: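 Cells were plated at 5000/well, incubated 4 hrs at 37 C, dosed with compound titration series, incubated 18 hrs at 37 C, loaded with CCF4 dye for 2 hrs at RT, then fluorescence was read.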

[6] = molecular target: Glucocorticoid receptor (Homo sapiens) (UniProt P04150); assay: qHTS assay for small molecule agonists of glucocorticoid receptor signaling (AID 588532; active = well fitted curve in the direction sought with a large enough effect in the signal ratio, with a control signal flat; the % refers to the signal ratio;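 also: 100% = dexamethasone at 0.1 µM and 0% = DMSO only wells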); conditions: HeLa MMTV-bla, beta-lactamase ratio, agonist, 18 h; stronger effect = higher value; percent of dexamethasone control, DMSO zero
Chain of Glucocorticoid receptor (Homo sapiens) (P04150 whole entry, looked up): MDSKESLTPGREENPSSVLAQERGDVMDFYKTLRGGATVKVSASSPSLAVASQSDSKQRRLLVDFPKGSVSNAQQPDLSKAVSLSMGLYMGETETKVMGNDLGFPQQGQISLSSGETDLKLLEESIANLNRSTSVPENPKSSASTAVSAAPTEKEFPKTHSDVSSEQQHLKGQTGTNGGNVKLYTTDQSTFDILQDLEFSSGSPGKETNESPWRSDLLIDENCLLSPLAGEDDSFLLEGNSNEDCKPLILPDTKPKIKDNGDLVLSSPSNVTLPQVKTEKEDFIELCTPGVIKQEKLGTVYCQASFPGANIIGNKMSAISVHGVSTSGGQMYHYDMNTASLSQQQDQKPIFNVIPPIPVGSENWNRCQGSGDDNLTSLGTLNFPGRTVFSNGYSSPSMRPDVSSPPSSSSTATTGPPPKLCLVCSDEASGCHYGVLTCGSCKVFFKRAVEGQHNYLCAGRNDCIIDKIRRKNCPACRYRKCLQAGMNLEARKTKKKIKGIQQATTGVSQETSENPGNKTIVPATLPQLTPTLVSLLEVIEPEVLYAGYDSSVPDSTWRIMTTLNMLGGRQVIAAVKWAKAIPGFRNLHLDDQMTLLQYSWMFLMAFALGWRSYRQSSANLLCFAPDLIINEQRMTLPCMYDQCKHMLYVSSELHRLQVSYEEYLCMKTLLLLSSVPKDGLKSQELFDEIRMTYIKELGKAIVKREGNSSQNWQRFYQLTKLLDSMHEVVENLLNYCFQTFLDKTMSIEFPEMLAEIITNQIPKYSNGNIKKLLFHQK
Method in brief: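 Cells were plated and rested 3-5 h at 37 C, compounds were added in titration and incubated 18 h, then CCF4 substrate was loaded for 2 h at RT before reading blue/green fluorescence. EC50 came from Hill-equation fitting.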

[7] = molecular target: Peroxisome proliferator-activated receptor delta (Homo sapiens) (UniProt Q03181); assay: qHTS assay for small molecule agonists of peroxisome proliferator-activated receptor delta signaling (AID 588534; calls by dose curve;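 also: 0% = DMSO basal wells and 100% = positive control agonist at 10 µM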)
Chain of Peroxisome proliferator-activated receptor delta (Homo sapiens) (Q03181 whole entry, looked up): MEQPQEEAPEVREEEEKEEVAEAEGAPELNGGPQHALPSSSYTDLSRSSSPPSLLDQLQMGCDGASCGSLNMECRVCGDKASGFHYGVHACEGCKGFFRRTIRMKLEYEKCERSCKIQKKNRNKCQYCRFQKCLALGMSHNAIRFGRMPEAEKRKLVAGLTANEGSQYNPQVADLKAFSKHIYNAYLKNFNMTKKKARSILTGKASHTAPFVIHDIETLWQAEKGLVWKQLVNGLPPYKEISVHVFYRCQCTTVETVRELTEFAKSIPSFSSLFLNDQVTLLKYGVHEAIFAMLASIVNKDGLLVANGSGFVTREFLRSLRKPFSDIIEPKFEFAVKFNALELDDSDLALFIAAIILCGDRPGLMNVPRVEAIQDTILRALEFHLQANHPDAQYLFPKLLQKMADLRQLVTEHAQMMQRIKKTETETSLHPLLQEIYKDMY
Method in brief: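 Fluorescence from CCF4 substrate cleavage by beta-lactamase reporter, read 2 hrs at RT, measured agonist activity. Compounds were tested with 18 hrs exposure at 37 C. Concentration-response data fitted to Hill equation.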

[8] = molecular target: Peroxisome proliferator-activated receptor gamma (Homo sapiens) (UniProt P37231); assay: qHTS assay for small molecule agonists of peroxisome proliferator-activated receptor gamma signaling (AID 588536; active = well fitted curve in the direction sought with a large enough effect in the signal ratio, with a control signal flat, not every such curve was filed as active; the % refers to the signal ratio;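 also: 0% = DMSO basal wells and 100% = rosiglitazone at 2 µM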)
Chain of Peroxisome proliferator-activated receptor gamma (Homo sapiens) (P37231 whole entry, looked up): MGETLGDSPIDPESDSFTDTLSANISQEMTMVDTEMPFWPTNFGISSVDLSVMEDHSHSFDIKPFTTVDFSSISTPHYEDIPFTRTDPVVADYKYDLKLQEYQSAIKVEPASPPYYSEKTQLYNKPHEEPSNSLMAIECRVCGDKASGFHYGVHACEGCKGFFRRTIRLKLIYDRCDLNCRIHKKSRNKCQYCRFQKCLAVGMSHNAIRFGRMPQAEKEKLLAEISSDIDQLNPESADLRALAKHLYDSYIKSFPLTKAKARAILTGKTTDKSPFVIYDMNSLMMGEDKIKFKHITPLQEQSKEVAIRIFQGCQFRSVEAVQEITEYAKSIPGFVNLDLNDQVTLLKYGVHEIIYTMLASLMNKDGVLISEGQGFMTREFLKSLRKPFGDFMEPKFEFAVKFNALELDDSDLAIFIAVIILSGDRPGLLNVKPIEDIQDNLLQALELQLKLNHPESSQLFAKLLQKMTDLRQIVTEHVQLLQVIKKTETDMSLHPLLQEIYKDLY
Method in brief: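 HEK293 UAS-bla reporter line, 1% charcoal/dextran FBS; titration, 16 h, 37 C; CCF4 loading 2 h RT; fluorescence 460/530 nm. Normalized to rosiglitazone 2 uM = 100%, DMSO = 0%.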

[9] = molecular target: Vitamin D3 receptor (Homo sapiens) (UniProt P11473); assay: qHTS assay for small molecule antagonists of vitamin D receptor signaling (AID 588541; calls by dose curve;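 also: receptor activated by calcitriol during compound treatment; % is scaled to controls: 0 for no effect and ±100 for the full control effect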)
Chain of Vitamin D3 receptor (Homo sapiens) (P11473 whole entry, looked up): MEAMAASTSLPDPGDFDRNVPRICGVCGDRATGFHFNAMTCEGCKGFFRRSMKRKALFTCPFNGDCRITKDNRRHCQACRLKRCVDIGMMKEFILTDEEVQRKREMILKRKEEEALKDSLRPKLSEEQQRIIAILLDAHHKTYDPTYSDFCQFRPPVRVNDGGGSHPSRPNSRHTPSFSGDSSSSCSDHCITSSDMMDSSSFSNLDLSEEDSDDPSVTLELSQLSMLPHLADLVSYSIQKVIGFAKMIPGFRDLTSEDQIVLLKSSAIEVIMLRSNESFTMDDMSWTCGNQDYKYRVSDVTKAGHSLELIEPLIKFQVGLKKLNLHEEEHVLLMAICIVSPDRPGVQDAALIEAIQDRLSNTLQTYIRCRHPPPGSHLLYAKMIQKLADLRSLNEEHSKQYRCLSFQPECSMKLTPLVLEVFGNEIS
Method in brief: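 VDR-UAS-bla HEK293T cells in 2% charcoal-stripped FBS were stimulated with 1-alpha,25-dihydroxyvitamin D3 (3 nM final) plus compound for 16 h at 37 C. The beta-lactamase CCF4 readout was normalized to 50 nM agonist and DMSO, and Hill fits gave IC50.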

[10] = molecular target: Vitamin D3 receptor (Homo sapiens) (UniProt P11473); assay: qHTS assay for small molecule agonists of vitamin D receptor signaling (AID 588543; calls by dose curve;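 also: 0% = DMSO basal and 100% = reference agonist control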)
Method in brief: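 GeneBLAzer VDR-UAS-bla HEK293T cells in 2% charcoal-stripped FBS medium were dosed with compound titrations for 16 h at 37 °C; CCF4 β-lactamase readout (405 nm ex, 460/530 nm em). EC50 and efficacy from Hill fits, normalized to 50 nM calcitriol (100%) and DMSO (0%).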

[11] = qHTS assay for small molecule agonists of the antioxidant response element (ARE) signaling pathway (AID 651741; active = well fitted activation curve with a large enough effect in the signal ratio; the % refers to the signal ratio; also: % of control where 0% means no effect)
Method in brief: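 CellSensor ARE-bla HepG2 cells (2,000/well) carrying ARE-driven beta-lactamase, exposed 16 h at 37 C. LiveBLAzer B/G FRET substrate added for 2 h at room temperature; fluorescence intensity read.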

[12] = qHTS assay for small molecule activators of the nuclear factor-kappa B (NF-kB) signaling pathway (AID 651749; active = well fitted activation curve with a large enough effect in the signal ratio; the % refers to the signal ratio; also: % of control where 0% means no effect); conditions: NF-kB-bla ME-180 cells, beta-lactamase FRET ratio, 16 h; stronger effect = higher value
Method in brief: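 NF-kB-bla ME-180 cells carrying a beta-lactamase reporter under an NF-kB response element, 2,000 cells/well, exposed to compound for 16 hr at 37C; FRET-based beta-lactamase fluorescence read-out of pathway activation.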

[13] = Cell Viability - N2a (AID 540); conditions: N2a mouse neuroblastoma cell viability; activity change, negative = cytotoxicity: at 92.2 µM (top of the series);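 also: cells exposed to compound for 40 h at 37 °C; plate controls were DMSO alone for no effect and tamoxifen control for full effect; nearly all actives have a fitted effect of over 45% in size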
Method in brief: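 Luminescent ATP signal (CellTiter-Glo, 20 min at room temperature) served as the viability read-out after N2a cells were treated with compounds for 40 hours at 37 °C. Concentration-response data were fitted to the Hill equation for AC50.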

[14] = MultiTox-Fluor Cytotoxicity Assay - LYMP1-001 - Live Cells (AID 947);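 also: 0% = DMSO only and full inhibition = tetraoctylammonium bromide control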
[15] = MultiTox-Fluor Cytotoxicity Assay - LYMP1-002 - Dead Cells (AID 960); also: nearly all actives have a fitted effect of over 60% in size; also: potency is read from the fitted curve at half-maximal effect
Method in brief: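 LYMP1-002 cells 2500/well; 5 hr 37 C pre-incubation; compound 16 hr 37 C; MultiTox-Fluor reagent 60 min RT; dead-cell fluor Ex/Em 485/520. Norm. to DMSO (0%) vs 15 uM tetraoctylammonium bromide (100%); Hill AC50.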

[16] = molecular target: Glucocorticoid receptor (Homo sapiens) (UniProt P04150); assay: qHTS assay for small molecule antagonists of glucocorticoid receptor signaling (AID 588533; active = well fitted inhibition curve with a large enough effect in the signal ratio, with a control signal flat, not every such curve was filed as active; the % refers to the signal ratio; also: % is scaled to controls: 0 for no effect and ±100 for the full control effect)
Method in brief: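 Antagonist-mode qHTS: compound titrations added to GRE-bla HeLa cells, then dexamethasone 2 nM final; 18 h, 37 C. CCF4 FRET fluorescence normalized to dexamethasone and DMSO; IC50 from Hill fit.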

[17] = qHTS assay for small molecule antagonists of peroxisome proliferator-activated receptor delta signaling (AID 588535; active = well fitted inhibition curve with a large enough effect in the signal ratio, with a control signal flat, not every such curve was filed as active; the % refers to the signal ratio;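 as to max response: cells co-treated with a PPAR-delta agonist as stimulator during compound exposure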); conditions: HEK293T PPARd-UAS-bla, beta-lactamase FRET ratio, 18 h; 460 nm channel
Method in brief: (§1)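 Antagonist-mode beta-lactamase reporter (GeneBLAzer PPAR-delta-UAS-bla) in HEK293T cells, 2% charcoal/dextran FBS, 4000 cells/well. Compound titrations, 18 h at 37 C; CCF4 ratio read, IC50 and efficacy from Hill fits.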

[18] = molecular target: Peroxisome proliferator-activated receptor delta (Homo sapiens) (UniProt Q03181); assay: as above
Method in brief: as §1

[19] = molecular target: Peroxisome proliferator-activated receptor gamma (Homo sapiens) (UniProt P37231); assay: qHTS assay for small molecule antagonists of peroxisome proliferator-activated receptor gamma signaling (AID 588537; active = well fitted inhibition curve with a large enough effect in the signal ratio, with a control signal flat, not every such curve was filed as active; the % refers to the signal ratio;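 also: reporter cells co-stimulated with 50 nM rosiglitazone agonist during compound treatment; % of control where 0% means no effect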)
Method in brief: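 PPARγ-UAS-bla HEK293 cells (3000/well) in 1% charcoal/dextran-stripped FBS are treated with compound, then stimulated with 50 nM rosiglitazone for 16 h at 37 °C. Read-out is CCF4 β-lactamase fluorescence after 2 h at RT. IC50 comes from Hill fits normalised to rosiglitazone and DMSO.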

[20] = molecular target: Bile acid receptor (Homo sapiens) (UniProt Q96RI1); assay: qHTS assay for small molecule agonists of farnesoid X receptor signaling (AID 588527; calls by dose curve;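 also: 0% = vehicle basal and 100% = reference agonist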); conditions: HEK293T FXR-UAS-bla, beta-lactamase ratio, 16 h; stronger effect = higher value
Chain of Bile acid receptor (Homo sapiens) (Q96RI1 whole entry, looked up): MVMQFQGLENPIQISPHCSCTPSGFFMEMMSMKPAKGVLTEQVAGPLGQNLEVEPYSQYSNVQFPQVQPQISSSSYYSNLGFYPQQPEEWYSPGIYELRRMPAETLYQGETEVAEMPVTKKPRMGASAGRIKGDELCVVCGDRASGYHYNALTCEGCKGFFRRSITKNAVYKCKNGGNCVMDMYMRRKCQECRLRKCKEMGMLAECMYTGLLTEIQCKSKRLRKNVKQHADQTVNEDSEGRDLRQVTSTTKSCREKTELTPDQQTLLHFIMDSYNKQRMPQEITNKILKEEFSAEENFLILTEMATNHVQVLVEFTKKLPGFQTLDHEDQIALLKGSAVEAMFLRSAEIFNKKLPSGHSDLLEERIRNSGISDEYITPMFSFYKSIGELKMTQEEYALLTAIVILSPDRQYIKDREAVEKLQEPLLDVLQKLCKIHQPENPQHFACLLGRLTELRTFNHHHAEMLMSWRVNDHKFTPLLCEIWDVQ
Method in brief: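 Quantitative HTS used FXR-UAS-bla HEK293T cells with 16 h compound incubation at 37 C. EC50 values came from concentration-response curves normalized to chenodeoxycholic acid.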

[N-]=[N+]=[N-]
active: Potency [3] 2.51 µM
inactive: Potency [1] | Potency [2] | Potency [4] | Potency [5] | activation [6] -7.88% | outcome [7] | outcome [8] | outcome [9] | outcome [10] | Potency [11] | activation [12] 0.007%

COC(=O)c1ccccc1N
-46.7%: max response [17]
inactive: Potency [13] | Potency [1] | Potency [2] | outcome [14] | Potency [15] | Potency [3] | Potency [4] | activation [6] -6.23% | outcome [16] | outcome [18] | outcome [8] | Potency [19] | outcome [9] | outcome [10] | activation [12] -0.425%

O=[N+]([O-])c1cccc(O)c1
inactive: Potency [1] | outcome [14] | Potency [15] | Potency [3] | Potency [4] | activation [20] -2.84% | outcome [7] | outcome [8] | outcome [9] | outcome [10] | activation [12] -0.57%

CC(=O)[O-].CC(=O)[O-].CC(=O)[O-].[Cr+3]
inactive: Potency [13] | Potency [2] | Potency [3] | Potency [4] | Potency [11]

CCCN(CCC)c1c([N+](=O)[O-])cc(C(F)(F)F)cc1[N+](=O)[O-]
inactive: Potency [13] | Potency [1] | Potency [2] | Potency [15] | Potency [3] | Potency [4] | Potency [5] | activation [20] 1.13% | outcome [7] | outcome [18] | outcome [8] | Potency [19] | outcome [9] | outcome [10] | activation [12] -3.66% and -3.44%
0.867%: max response [17]

NC1CCC(CC2CCC(N)CC2)CC1 (stereo unspecified)
active: Potency [15] 3.98 µM
inactive: Potency [13] | Potency [1] | Potency [2] | outcome [14] | Potency [3] | Potency [5] | activation [20] -0.153% and 0.847% | activation [6] 2.97% and -18.9% | outcome [16] | outcome [18] | outcome [8] | Potency [19] | Potency [11]
-9.87%: max response [17]

CNC(=O)O/N=C/C(C)(C)S(C)=O (stereo unspecified)
8.11% and 9.71%: max response [17]
inactive: Potency [1] | outcome [14] | Potency [3] | Potency [4] | Potency [5] | activation [20] -0.355% and 3.36% | activation [6] 15.3% and 5.05% | outcome [16] | outcome [7] | outcome [18] | outcome [8] | Potency [19] | outcome [9] | outcome [10] | activation [12] -0.721% and -0.0233%

CC(C)(C)C(O)(CCc1ccc(Cl)cc1)Cn1cncn1 (stereo unspecified)
-43.6% and 58.8%: max response [17]
inactive: outcome [14] | Potency [15] | Potency [3] | Potency [4] | activation [6] 3.38% and -5.28% | outcome [16] | outcome [7] | outcome [18] | outcome [8] | Potency [19] | Potency [11]

Cc1coc2c1CCC(C)C2 (stereo unspecified)
inactive: Potency [1] | Potency [2] | outcome [14] | Potency [15] | Potency [3] | Potency [4] | Potency [5] | activation [6] 1.47% | outcome [16] | outcome [18] | outcome [9] | outcome [10]
-2.44%: max response [17]

Source: PubChem BioAssay (NCATS)
